In PubChem BioAssay AID2289 (National Center for Advancing Translational Sciences (NCATS), 2010):
About 3,300 (0.97%) of roughly 340,000 compounds were called active. Another 9% or so got no clear call; they are omitted. The call rests on the fitted dose curve; in most records, active means well fitted inhibition curve with a large enough effect; inconclusive means small, poorly fitted or top-dose-only effect, or effect the other way; inactive means flat fitted curve, though single readings scatter. The list shows a part of the results.

Assay: qHTS Assay for Modulators of miRNAs and/or Inhibitors of miR-21; further: nearly all actives have a fitted effect of over 55% in size
Conditions: HeLa miR-21-FLuc reporter, luciferase luminescence, 48 h; actives lower the signal
Method in brief: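 Compounds were titrated across several concentrations (up to approximately 40 uM) and incubated 48 hours with HeLa miR-21-FLuc reporter cells (miR-21 target sequence downstream of FLuc, endogenous miR-21). Readout was firefly luciferase luminescence after lytic detection reagent.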
Potency means the concentration at half of the fitted maximal effect.

Potency, active:
Cc1nnsc1C(=O)NNc1ccc(C(C)C)cc1 13.1 µM, Cc1nnc(SCc2cccc3ccccc23)s1 14.7 µM, Cc1cc(-c2ccc(Br)cc2)n[nH]1 13.1 µM, COc1ccc(-c2c(C)nc3c(-c4ccccn4)cnn3c2N)cc1 0.261 µM, O=C(Cc1ccc(Cl)cc1)c1ccc(O)cc1 5.21 µM, COc1cc(C)ccc1OCCCOc1ccccc1Br 14.7 µM, COc1cccc2cc(-c3ccccc3)c(=O)oc12 1.65 µM, COc1ccc(Oc2ncnc3c2oc2ccccc23)cc1 11.7 µM, O=C(Nc1ccccc1)c1ccc(-c2ccccc2Cl)o1 3.69 µM, COc1ccc(-c2nnc(-c3ccc(F)cc3)o2)cc1 1.04 µM, CCOC(=O)N/N=C/C(Cl)=C/c1ccccc1 10.4 µM, COc1ccc(OCC(=O)N/N=C(\C)c2cc3ccccc3o2)cc1 18.5 µM, N#Cc1ccccc1NC(=O)c1cccc(COc2ccc(Cl)cc2Cl)c1 1.65 µM, O=[N+]([O-])c1ccccc1/C=C/c1ccc2ccccc2n1 1.31 µM, Cc1ccc(OCC(=O)O/N=C(\N)c2ccncc2)c(C)c1 4.14 µM, O=c1[nH]c(COc2ccc(Br)cc2Cl)nc2ccccc12 2.61 µM, CCOc1ccc2nc(SCC(=O)c3cccs3)sc2c1 4.14 µM, COc1ccc(C2Nc3ccccc3C(=O)N2c2ccc(C)cc2)cc1Cn1nnc2ccccc21 (stereo unspecified) 6.56 µM, Cc1ccc2c(C)c(C(=O)N3CCCC(C(N)=O)C3)oc2c1C (stereo unspecified) 13.1 µM, Cc1nn(-c2ccc(F)cc2)c(Cl)c1/C=N/NC(=O)c1cccs1 2.93 µM, CC(C)C(=O)Nc1ccc(NC(=O)c2cc3ccccc3o2)cc1 11.2 µM, Cc1ccc(N/C=C2/Sc3ccccc3NC2=O)cc1 4.14 µM, C=CCNC(=O)c1cc(-c2ccccc2O)on1 16.5 µM, O=C(/C=C/c1ccccc1[N+](=O)[O-])Nc1cccnc1 7.36 µM, Cc1cccc(C(=O)OCC(=O)c2ccc3c(c2)OCO3)c1O 1.85 µM, CCN(CC)CCN(C(=O)c1ccc2ncsc2c1)c1nc2cc3c(cc2s1)OCO3 1.04 µM, CCn1c(C)cc(C=C2C(=O)c3ccccc3C2=O)c1C 13.1 µM, Clc1ccccc1-c1nnc(COc2ccccc2)o1 5.85 µM, COc1ccc(Br)c(-c2nnc(CS(=O)(=O)c3ccccc3)o2)c1 14.7 µM, O=C(O)c1cc(N/N=C/c2ccc(-c3ccccc3)cc2)ccc1Cl 0.233 µM, COc1ccccc1/C=C/C=N/Nc1cccc(C(=O)O)c1 0.185 µM, Cc1cccc(NC(=O)C(=O)NCCCc2ccccc2)c1 16.5 µM, CSc1ncc(-c2ccc(Cl)cc2)[nH]1 1.65 µM, Clc1ccc(-n2ncc3c(N4CCCC4)ncnc32)cc1 0.0656 µM, Cc1cc2cc(C=C(C#N)C#N)c(Cl)nc2cc1C 7.36 µM, CCN(Cc1ccccc1)c1ccc(N=Nc2nn(C)c(C)c2[N+](=O)[O-])cc1 18.5 µM, CCOC(=O)Cc1ccc2sc(-c3ccccc3)nc2c1 1.17 µM, COC(=O)c1c(C)[nH]c(C(=O)OCc2ccc(F)cc2)c1C 2.07 µM, O=C(O)c1ccccc1C(=O)NNc1cccc(Cl)n1 5.85 µM, O=C(COc1ccccc1F)Nc1ccc(-c2nc3ccccc3s2)cc1 1.47 µM, CN1CCN(/N=C/c2ccc(Cl)c(Cl)c2)CC1 7.36 µM, Cc1[nH]c2ccccc2c1C(=O)CSC(=S)N1CCCCC1 3.29 µM, CC(Cc1ccccc1)NC(=O)c1cc2ccccc2o1 (stereo unspecified) 6.56 µM, Clc1ccc2nc(CSCc3ccccc3)cn2c1 2.93 µM, Nc1c(-c2ccc3c(c2)OCCO3)oc2ccccc2c1=O 2.93 µM, COc1cc(Cl)ccc1OCc1cc(C(=O)N(C)CC2CCCCO2)no1 (stereo unspecified) 10.4 µM, Cc1cc2sc3nc(=O)n(-c4ccccc4)c(=O)n3c2cc1C 4.14 µM, CCOC(=O)c1ccc(-c2ccc3c(c2)CCC3)nc1C 1.85 µM, Cc1ccc(/C=C2\SC(N3CCCC3)=NC2=O)cc1 16.5 µM, C=CCNc1nc(Nc2ccccc2F)nc(OCC)n1 5.85 µM, CCOC(=O)N/N=C/c1c(C)nn(-c2ccccc2Cl)c1Cl 7.36 µM, CN(C(=O)c1ccco1)c1nc(-c2ccccc2)cs1 1.85 µM, Cc1ccc(-c2cc(C(=O)NC3CCCC3)no2)cc1 1.31 µM, N#Cc1ccccc1CSc1nc2ccsc2c(=O)n1Cc1ccccn1 16.5 µM, COc1ccccc1-c1cc(C(=O)NC2CCCC2)no1 14.7 µM, Cc1cccc(-n2cnc(C(=O)NC3CCCCCC3)c2)n1 3.69 µM, Cc1cccc(OCC(=O)O/N=C(\N)c2ccccn2)c1 7.36 µM, COc1ccc(N=c2sc3ccccc3n2C)cc1 3.29 µM, CC(=O)Nc1ccc(C(=O)NCCc2ccccc2)cc1 7.36 µM, Cc1ccccc1NC(=O)c1ccc2[nH]c(C)c(C)c2c1 1.31 µM, COc1ccc(/C(N)=N/OC(=O)CSc2ccccc2)cc1OC 8.26 µM, CCc1cccc(C)c1NC(=O)Cn1nc(C)n2cccc2c1=O 4.65 µM, Cc1ccc(/C=N/n2c(C)nc3ccccc3c2=O)s1 6.56 µM, COc1ccccc1C(=O)N=c1sc2c(C)ccc(OC)c2n1C 3.69 µM, CC(=O)c1ccc(Oc2ncnc3c2oc2ccccc23)cc1 0.927 µM, Cc1ccc(C(=O)NC(=S)NCC2CCCO2)cc1Br (stereo unspecified) 8.26 µM, CCN(CC)c1ccc(N=Nc2nn(C)c(C)c2[N+](=O)[O-])cc1 0.736 µM, O=C(Oc1ccc2c(c1)OCO2)c1ccc(F)cc1Cl 16.5 µM, CCc1ccc(NC(=O)c2ccccc2SC)cc1 7.36 µM, COc1ccc(-c2cc(C(=O)NC3CCCC3)no2)cc1 1.17 µM, Cn1cc([N+](=O)[O-])c(C(=O)Nc2ccc3nc(-c4ccccc4)[nH]c3c2)n1 14.7 µM, CC1CCCC(C)N1C(=O)c1cc(-c2cccs2)on1 (stereo unspecified) 16.5 µM, O=C(N/N=C/C(Cl)=C\c1ccccc1)c1ccco1 3.69 µM, COc1ccc(/C=N/N=C2/SCC(=O)N2Cc2ccccc2)cc1 2.07 µM, Cc1sc(NC(=O)c2ccccc2F)c(CN2CCCCC2C)c1C (stereo unspecified) 2.07 µM, COc1ccc(C2=NN(C(C)=O)C(c3cccs3)C2)cc1OC (stereo unspecified) 8.26 µM, COCCCNc1oc(/C=C/c2ccccc2)nc1C#N 0.464 µM, Brc1ccccc1/C=N/Nc1ccc2ccccc2n1 1.17 µM, O=C(OCCOc1ccccc1)c1n[nH]c2ccccc12 1.47 µM, O=C(/C=C/Nc1ccccc1F)c1ccc(Br)cc1 0.293 µM, CCN(CC)S(=O)(=O)c1ccc2oc(Nc3ccccc3)nc2c1 9.27 µM, O=C(NC1CCCCC1)c1cc(-c2ccccc2O)on1 7.36 µM, O=C1c2ccccc2C(=O)c2c1cccc2N1CCOCC1 11.7 µM, COc1cc(/C=N/O)ccc1OCc1ccc(Cl)cc1 0.369 µM, CCCc1ccc(OCc2ccc(C(=O)OC)o2)c(OC)c1 7.36 µM, O=C(O)c1cc(N/N=C/c2cccc3ccccc23)ccc1Cl 3.29 µM, CC(=O)c1ccc(NC(=O)CSc2nnc(NC(=O)Nc3ccccc3)s2)cc1 7.36 µM, COc1ccc(-c2cc3ccc(OCC(C)=O)cc3oc2=O)cc1OC 3.69 µM, CN1CCc2c(sc(/N=C/c3cc(Cl)ccc3O)c2C#N)C1 6.56 µM, COc1ccc(C(=O)Nc2nnc(SCC(=O)Nc3ccc(NC(C)=O)cc3)s2)c(OC)c1 0.0656 µM, CCN(CC)c1ccc(-c2nc3cnccc3n2C)cc1 3.69 µM, Brc1ccc2oc3c(N4CCOCC4)ncnc3c2c1 4.65 µM, O=C(Nc1ncc(Cc2cccc(Cl)c2Cl)s1)C1CCCO1 (stereo unspecified) 7.36 µM, Cc1ccc2c(CN3CCC(C)CC3)cc(=O)oc2c1 5.21 µM, Cc1ccccc1Nc1nc(N)nc(-c2oc3ccccc3c2C)n1 4.65 µM, COC(=O)c1c(-c2ccncc2)csc1NC(=O)c1ccoc1C 1.85 µM, Fc1ccccc1-n1ncc2c1ncn1nc(-c3ccccc3Cl)nc21 0.736 µM, COc1ccc(C2=NN(S(C)(=O)=O)C(c3ccc4nccnc4c3)C2)cc1 (stereo unspecified) 7.36 µM, COc1ccccc1Nc1nc(N)nc(CSC(=S)N2CCOCC2)n1 16.5 µM, CC(=O)Nc1cccc(C(=O)N/N=C/c2ccccc2F)c1 2.07 µM, Cc1nc2cc(-c3ccc(Cl)cc3)nn2c(NCCN(C)C)c1C 5.85 µM, CCOc1ccc2c(c1)c(N=Nc1cccc(C(=O)O)c1)c(O)n2C 6.56 µM, O=C(CSc1ccccc1)N1CCc2ccccc21 3.29 µM, CC(C)Nc1cc(C(C)(C)C)nc2c(-c3ccccc3)cnn12 6.56 µM, CCCOc1ccc(-c2nc(N3CCN(C)CC3)c3ccccc3n2)cc1 2.93 µM, COc1cc(/C=N/O)ccc1OCc1ccccc1Cl 2.93 µM
